Pol iota inh: qHTS for Inhibitors of Polymerase Iota. DNA polymerase iota (Homo sapiens), Q9UNA4. Pol iota fluorescent replication assay, 10 min. Potency, µM (titrated, usually from 115 µM), inactives show at the highest dose activity, negative = inhibition, hits mostly inhibitors. hit rate 1% among 390,000. AID 588590, 2011
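Pol iota at 10 nM preincubated 15 min with compounds at room temperature; reaction started with fluorescent substrate, 50 nM final. Fluorescence read kinetically at 0 and 10 min; buffer-only wells as negative control.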
POLB inh: qHTS Assay for Inhibitors of DNA Polymerase Beta | P06746 | Pol beta primer extension/strand displacement, fluorescence kinetic | Potency, µM (top dose mostly 114 µM), inactives show at the top dose activity change, negative = inhibition, most hits filed as inhibitors | hit rate 1.3% among 340,000; also: % is scaled to controls: 0 for no effect and ±100 for the full control effect
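Kinetic readout of DNA synthesis with strand displacement by Pol beta. Compound and 10 nM enzyme sit 15 min at room temperature; 50 nM substrate starts the reaction, read immediately and at 10 min.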
WRN inhibitor: qHTS for Inhibitors of WRN Helicase; Bifunctional 3'-5' exonuclease/ATP-dependent helicase WRN (Homo sapiens), Q14191; WRN helicase unwinding, fluorescent forked duplex, kinetic; Potency, µM (highest dose often 114 µM), for inactives: at the highest dose activity change, negative = inhibition, usual class: inhibitors; hit rate 0.46% among 360,000; AID 651768, 2012; also: % is scaled to controls: 0 for no effect and ±100 for the full control effect; nearly all actives have a fitted effect of over 55% in size
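WRN at 20 nM final was preincubated with compound for 15 min at room temperature; reaction started with 100 nM forked duplex oligonucleotide carrying fluorophore and quencher plus 2 mM ATP (final). Unwinding followed kinetically by red fluorescence (ex 525/em 598 nm).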
FEN1 inh: qHTS Assay for the Inhibitors of Human Flap endonuclease 1 (FEN1); Potency, µM (series often up to 114 µM), for inactives: at the top dose activity change, negative = inhibition, most hits filed as inhibitors; P39748; hit rate 0.35% among 390,000; Recombinant FEN1 flap cleavage, fluorescence, 15 min; also: % is scaled to controls: 0 for no effect and ±100 for the full control effect; nearly all actives have a fitted effect of over 65% in size
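Enzyme 10 nM, 15 min RT preincubation with compound; start with substrate 50 nM final; reads at 0 and 15 min; qHTS titration, four-parameter Hill fit.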
POLH inh: qHTS for Inhibitors of Polymerase Eta; Potency, µM (doses to about 114 µM), without a hit: top-dose activity change, negative = inhibition, usual class: inhibitors; hit rate 1.2% among 390,000; DNA polymerase eta (Homo sapiens), Q9Y253; recombinant Pol eta, fluorescent DNA replication assay; AID 588591, 2011; also: % is scaled to controls: 0 for no effect and ±100 for the full control effect
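Pol eta (10 nM) was preincubated with compounds for 15 min at room temperature, after which fluorescent replication substrate (50 nM final) was added to start the reaction. Fluorescence was read kinetically at 0 and 10 min.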
POLK inh: qHTS for Inhibitors of Polymerase Kappa. purified Pol kappa, fluorescent DNA synthesis assay, 10 min. Potency, µM (doses to about 107 µM), for the others: at the highest dose activity, negative = inhibition, actives largely listed as inhibitors. hit rate 0.53% among 400,000; also: % is scaled to controls: 0 for no effect and ±100 for the full control effect
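Inhibition of 10 nM Pol kappa is measured by a fluorescent read-out at 0 and 10 min following addition of 50 nM substrate (final), with a 15-min room-temperature compound preincubation.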
Starred values were filed as active, the others as inactive; ? = inconclusive; / = no result given; ! = a repeat was not active; [ ] = remark or other dose. Rows were chosen to be rich in hits. Some 2.4% of all compounds tested hit in one or more screens of this group. Calls follow the shape of the dose curve; as a rule, active = well fitted curve in the direction sought with a large enough effect; inconclusive = small, poorly fitted or top-dose-only effect, or another doubt; inactive = no such curve, though single readings can be large; an effect the other way counts as inactive or inconclusive. Potency is read from the fitted curve at half-maximal effect.

SMILES	Pol iota inh	POLB inh	WRN inhibitor	FEN1 inh	POLH inh	POLK inh
C/C(=C\c1ccc(C(=O)O)cc1)c1ccc2c(c1)C(C)(C)CCC2(C)C	32µM*!	?	1%	-16%	?	?
O=C(CN1CCN(c2ccccc2F)CC1)NC(=O)NCc1ccco1	?	32µM*	-6%	0%	-11%	?
O=C(Nc1cccc([N+](=O)[O-])c1)c1ccc2ccccc2c1O	2%	40µM*	4%	14%	-3%	-12%
COc1ccc(NC(=O)c2cc3c(s2)-c2c(C)cccc2OC3)cc1Cl	-2%	11µM*	/	-24%	?	-29%
CS(=O)(=O)c1ccc2nc(NC(=O)c3ccc(Cl)cc3)sc2c1	?	36%	-2%[57.1 µM]	-3%	-21%	5%
O=C1C(O)=C(O)C(=O)C(O)=C1O	/	/	/	/	/	8.9µM*
O=C(NCCc1ccc(Cl)cc1)c1ccc(Cn2c(=O)c3cccn3c3cccnc32)cc1	?	11µM*	/	-4%	?	-28%
Cc1ccc(-n2nc3ccc(NC(=O)C(C)C)cc3n2)cc1	9%	9%	-4%	12%	4%	-4%[60.1 µM]
CC(SC1=NS(=O)(=O)c2ccccc21)C(=O)O (configuration not stated)	5%	/	/	-8%	/	-1%
Cc1ccc(-c2nnc(SCCC(=O)Nc3ccccc3)n2C)cc1	23%	/	/	-3%	/	12%
Cn1c(N)c(C(=O)COC(=O)C2Cc3ccccc3CN2S(C)(=O)=O)c(=O)n(C)c1=O (configuration not stated)	/	/	?	/	13µM*	/
COc1cc(CCNC2=CC(=O)c3ncccc3C2=O)ccc1O	28µM*	/	-5%	-9%	16µM*	-12%
COc1ccc2[nH]c3nc(SCc4nnc(-c5ccccc5)o4)nnc3c2c1	8%	22µM*	-15%	1%	-32%	-12%
COCCN1Cc2cccc(C(=O)Nc3ccc(C)c(C)c3)c2C1=O	5%	3%	-11%	-6%	-4%	-5%
COc1ccc2c(c1)Cc1sc(NC(=O)c3cccc(Cl)c3)nc1-2	10µM*	1%	/	-5%	-16%	-8%[60.1 µM]
O=c1nc(/C=C/c2cccn2-c2ccc([N+](=O)[O-])cc2)cc(C(F)(F)F)[nH]1	40µM*	?	?	-19%	45µM*	89µM*
N#C/C(=C\c1ccccc1C(=O)O)c1nc2ccccc2[nH]1	190%	41%	3%	-3%	-14%	-7%
COc1ccco1	/	/	/	/	/	17%[60.1 µM]
COc1cccc(N=C2NC(=O)/C(=C/c3cc([N+](=O)[O-])ccc3O)S2)c1	?	40%	-11%[11.6 µM]	?	28µM*	-11%
COC(=O)c1ccc(CS(=O)(=O)c2ccc(F)cc2)o1	-76%	35µM*	-10%	13%	22µM*	?
Cc1cccc(N2C(=O)C=CC2=O)c1	28%	/	45µM*	2%	-3%	-24%
O=C(N/N=C/C(Br)=C\c1ccccc1)c1n[nH]c2c1CCC2	25µM*	1%	-31%	-11%	-6%	-1%
O=C(COc1ccc2ccccc2c1)Nc1ccc(O)c(-c2nc3ccccc3o2)c1	2%	/	/	-1%	/	-3%
